Data: PubChem BioAssay AID652053 (Broad Institute, 2013)
Screen size: about 1,300 compounds; about 930 (72%) were called active.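 How the source made its calls: active means fitted curve reaches 40% activation signal increase at or below the top valid tested concentration in every replicate test; inconclusive means replicate tests disagree in their calls; inactive means all replicate tests inactive, including effects opposite the expected signal rise.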 So high a share suggests a set chosen from earlier hits. Not all results are given here. Results with a measured potency or affinity are listed apart.

Assay: miR-122 inhibitors in Huh7 reporter cells, dose response, cell-based, Huh7 psiCHECK-miR122, Renilla luciferase, cherry-pick (AID 652053)
Settings: 48 h; series mostly up to 35 µM

outcome, inactive:
C/C=C/c1ccc([C@H]2[C@@H](CO)N(c3nc(CC)cs3)[C@H]2CNC(C)C)cc1, Cc1cc(C)cc(NC2=NC3(CCCCC3)N=C(N)N2)c1, C/C=C/c1ccc([C@H]2[C@H](CO)N(c3nc(CC)cs3)[C@H]2CNC(C)C)cc1, Cc1cc(N/N=C/c2ccc(O)c(C)c2O)nc(-c2ccccc2O)n1, CCC(=O)Nc1ccc(C(=O)Nc2cccc(C)n2)cc1, C[C@H](CO)N1C[C@H](C)[C@H](CN(C)C(=O)NC2CCCCC2)Oc2ccc(NC(=O)Nc3cccc4ccccc34)cc2CC1=O, C[C@@H]1CN([C@@H](C)CO)C(=O)Cc2cc(NC(=O)Nc3cccc4ccccc34)ccc2O[C@@H]1CN(C)C(=O)NC1CCCCC1, C[C@H](CO)N1C[C@H](C)[C@@H](CN(C)Cc2ccncc2)Oc2ccc(NC(=O)Nc3cccc4ccccc34)cc2CC1=O, CC(C)NC(=O)Nc1ccc2c(c1)CC(=O)N([C@H](C)CO)C[C@@H](C)[C@@H](CN(C)Cc1ccc(Oc3ccccc3)cc1)O2, COc1cccc(C(=O)Nc2cc([N+](=O)[O-])ccc2N2CCN(C)CC2)c1, COc1ccc(NC(C)=O)cc1NC(C)C(=O)Nc1cc(C(F)(F)F)ccc1N1CCOCC1 (stereo not given), Cc1nc2ccccc2n1S(=O)(=O)c1ccc(F)cc1, CC(C)n1c(/C=C/c2ccccc2)nc2ccccc21, COc1ccc(S(=O)(=O)Nc2ccc3c(c2)COC3=O)cc1OC, CC(=O)N1[C@H](CO)[C@H](c2ccc(C3=CCCCC3)cc2)[C@@H]1CNC(=O)CN(C)C, Cc1ccc(C)c(CSc2nnc(-c3cccnc3)o2)c1, COc1ccc(OC)c(Nc2cc(C)nc3nc(C)nn23)c1, Cc1cc(OCC(O)CN2CCOCC2)cc(C)c1Cl (stereo not given), O=C(Nc1cccc([N+](=O)[O-])c1)c1ccc(CSc2ccccc2)cc1, Fc1ccc(-n2nnc(-c3nccs3)n2)cc1, CCc1nc2sc3c(c2c(=O)n1NC(=O)CCl)CCCC3, COc1ccc(CN(C)C[C@@H]2OCCCC[C@@H](C)Oc3ccc(NC(=O)c4ccccc4)cc3C(=O)N([C@H](C)CO)C[C@@H]2C)cc1, COc1cccc(N2CCN(C(=S)Nc3cccc(C)c3)CC2)c1, C/C=C/c1ccc([C@@H]2[C@@H](CO)N(c3nc(CC)cs3)[C@@H]2CNC(C)C)cc1, COc1ccc(CNC(=O)C(c2ccco2)N(C(=O)c2csnn2)c2cccc(C)c2C)cc1 (stereo not given)
